Experiments:
Assay in all cases: DAPPL (digital affinity profiling via proximity ligation, sequencing); 10 mM Tris-HCl pH 7.5, 50 mM NaCl, 1 mM DTT, 4% glycerol, room temperature, 30 min; GST-TFs on glutathione beads, 16-mer random dsDNA library, 0.1% formaldehyde crosslink after washing; high values mean tight binding
Conditions in all cases: protein: recombinant; tags: N-terminal GST; dsDNA, one strand shown
[1] = target: T1, FLI1 (Homo sapiens, UniProt Q01543 1-452)
T1 sequence: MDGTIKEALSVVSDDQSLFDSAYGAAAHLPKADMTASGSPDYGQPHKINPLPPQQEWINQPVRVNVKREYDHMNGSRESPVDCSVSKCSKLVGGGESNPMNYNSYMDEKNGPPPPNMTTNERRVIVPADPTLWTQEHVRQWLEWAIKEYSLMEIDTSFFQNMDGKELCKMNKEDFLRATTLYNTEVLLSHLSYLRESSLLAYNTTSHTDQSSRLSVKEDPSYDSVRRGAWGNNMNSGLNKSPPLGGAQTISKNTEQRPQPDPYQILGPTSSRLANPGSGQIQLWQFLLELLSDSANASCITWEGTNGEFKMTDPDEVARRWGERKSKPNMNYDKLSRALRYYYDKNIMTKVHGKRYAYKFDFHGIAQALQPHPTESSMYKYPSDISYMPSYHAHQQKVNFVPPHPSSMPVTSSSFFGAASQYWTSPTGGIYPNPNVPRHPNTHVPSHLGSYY
In short: (§1)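 Sequencing on an Illumina NextSeq500 followed washing, crosslinking with 0.1% formaldehyde, proximity ligation (BsaI/T4 ligase, 1 h, 37 °C) and PCR amplification of pools that had been incubated for 30 min at room temperature with 200 nmole of a random double-stranded 16-mer DNA library in Tris/NaCl/DTT/glycerol buffer. Each pool held DNA-barcoded human transcription factors, expressed in yeast as GST fusions and captured on glutathione beads, plus a tag-only sample. Binding signal is a hexamer's read frequency for a factor divided by its frequency in the tag-only sample.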

[2] = target: T2, GABPA (Homo sapiens, UniProt Q06546 1-454)
T2 sequence: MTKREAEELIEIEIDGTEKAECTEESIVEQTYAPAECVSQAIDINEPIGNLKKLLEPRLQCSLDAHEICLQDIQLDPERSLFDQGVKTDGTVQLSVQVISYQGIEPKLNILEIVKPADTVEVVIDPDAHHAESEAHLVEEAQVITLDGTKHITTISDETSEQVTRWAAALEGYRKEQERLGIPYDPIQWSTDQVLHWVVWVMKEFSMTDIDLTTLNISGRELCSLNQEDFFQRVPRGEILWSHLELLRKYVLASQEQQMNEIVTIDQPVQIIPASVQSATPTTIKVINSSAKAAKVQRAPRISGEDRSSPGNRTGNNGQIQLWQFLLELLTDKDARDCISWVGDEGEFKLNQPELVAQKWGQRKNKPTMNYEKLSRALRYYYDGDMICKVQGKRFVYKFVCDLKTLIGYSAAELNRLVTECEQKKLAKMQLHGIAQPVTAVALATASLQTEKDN
In short: as §1

[3] = target: T3, ERG (Homo sapiens, UniProt P11308 1-479)
T3 sequence: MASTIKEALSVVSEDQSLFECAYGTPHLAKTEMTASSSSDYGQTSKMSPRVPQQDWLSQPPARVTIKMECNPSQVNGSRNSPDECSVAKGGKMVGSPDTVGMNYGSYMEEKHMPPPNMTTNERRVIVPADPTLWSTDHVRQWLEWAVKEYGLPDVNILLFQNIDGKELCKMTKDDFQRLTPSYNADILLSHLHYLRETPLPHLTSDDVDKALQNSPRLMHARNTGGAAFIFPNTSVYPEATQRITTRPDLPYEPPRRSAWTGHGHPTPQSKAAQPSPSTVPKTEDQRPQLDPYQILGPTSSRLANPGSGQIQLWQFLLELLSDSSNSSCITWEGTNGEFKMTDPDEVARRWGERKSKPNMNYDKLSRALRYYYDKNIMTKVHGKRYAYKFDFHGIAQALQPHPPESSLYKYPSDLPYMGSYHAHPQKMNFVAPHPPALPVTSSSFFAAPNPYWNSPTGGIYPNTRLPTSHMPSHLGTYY
In short: as §1

[4] = target: T4, EHF (Homo sapiens, UniProt Q9NZC4 1-300)
T4 sequence: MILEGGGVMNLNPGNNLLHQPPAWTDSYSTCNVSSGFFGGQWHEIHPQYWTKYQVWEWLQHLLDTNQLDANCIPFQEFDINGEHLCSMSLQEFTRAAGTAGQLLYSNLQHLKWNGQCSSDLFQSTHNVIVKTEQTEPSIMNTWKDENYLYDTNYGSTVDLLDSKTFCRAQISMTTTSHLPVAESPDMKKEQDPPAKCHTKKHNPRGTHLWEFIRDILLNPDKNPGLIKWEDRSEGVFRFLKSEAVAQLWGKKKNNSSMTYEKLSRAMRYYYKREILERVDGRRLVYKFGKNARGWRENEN
In short: as §1

[5] = target: SPIB (Homo sapiens, UniProt Q01892 1-262)
Chain of SPIB (Q01892 whole entry): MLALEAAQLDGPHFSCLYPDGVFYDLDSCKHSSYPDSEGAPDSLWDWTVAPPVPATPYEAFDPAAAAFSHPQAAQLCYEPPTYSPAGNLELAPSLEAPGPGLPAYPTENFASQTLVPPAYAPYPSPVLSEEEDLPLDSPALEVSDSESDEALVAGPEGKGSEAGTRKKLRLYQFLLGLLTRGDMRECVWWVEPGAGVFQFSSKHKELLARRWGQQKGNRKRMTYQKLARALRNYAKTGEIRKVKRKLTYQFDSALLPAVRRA
In short: as §1

[6] = target: T5, ELK3 (Homo sapiens, UniProt P41970 1-407)
T5 sequence: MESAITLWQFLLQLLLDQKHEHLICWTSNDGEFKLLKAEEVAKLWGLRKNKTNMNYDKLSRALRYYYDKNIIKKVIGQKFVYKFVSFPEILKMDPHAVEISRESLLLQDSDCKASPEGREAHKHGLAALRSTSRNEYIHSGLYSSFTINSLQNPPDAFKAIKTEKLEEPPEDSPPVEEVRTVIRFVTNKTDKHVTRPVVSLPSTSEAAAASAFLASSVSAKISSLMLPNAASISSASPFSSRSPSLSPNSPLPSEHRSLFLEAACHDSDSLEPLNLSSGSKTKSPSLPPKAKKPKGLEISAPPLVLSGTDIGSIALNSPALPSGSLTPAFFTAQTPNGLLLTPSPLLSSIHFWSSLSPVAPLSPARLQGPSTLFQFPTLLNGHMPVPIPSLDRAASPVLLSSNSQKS
In short: as §1

[7] = target: T6, FEV (Homo sapiens, UniProt Q99581 1-238)
T6 sequence: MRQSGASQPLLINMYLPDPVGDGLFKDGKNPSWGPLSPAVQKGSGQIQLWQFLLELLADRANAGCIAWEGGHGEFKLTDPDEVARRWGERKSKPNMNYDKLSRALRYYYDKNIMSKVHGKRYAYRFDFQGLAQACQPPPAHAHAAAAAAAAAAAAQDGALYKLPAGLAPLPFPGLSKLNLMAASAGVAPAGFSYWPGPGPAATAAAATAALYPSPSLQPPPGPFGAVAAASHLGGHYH
In short: as §1

[8] = target: ETV5 (Homo sapiens, UniProt P41161 1-510)
Chain of ETV5 (P41161 whole entry): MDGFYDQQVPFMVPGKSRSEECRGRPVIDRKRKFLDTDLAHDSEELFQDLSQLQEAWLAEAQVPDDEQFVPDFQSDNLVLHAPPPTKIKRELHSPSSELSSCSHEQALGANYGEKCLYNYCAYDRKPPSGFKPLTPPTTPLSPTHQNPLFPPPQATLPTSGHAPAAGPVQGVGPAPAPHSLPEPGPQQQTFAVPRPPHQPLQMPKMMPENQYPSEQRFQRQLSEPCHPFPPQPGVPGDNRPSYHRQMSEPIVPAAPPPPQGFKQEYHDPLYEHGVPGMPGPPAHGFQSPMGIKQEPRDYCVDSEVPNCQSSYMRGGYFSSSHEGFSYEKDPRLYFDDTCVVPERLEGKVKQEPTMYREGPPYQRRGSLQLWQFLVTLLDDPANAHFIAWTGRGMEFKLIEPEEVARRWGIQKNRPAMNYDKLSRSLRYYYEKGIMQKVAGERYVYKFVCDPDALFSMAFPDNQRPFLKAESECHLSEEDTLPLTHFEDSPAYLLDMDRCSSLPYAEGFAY
In short: as §1

[9] = target: T7, SPIC (Homo sapiens, UniProt Q8N5J4 1-248)
T7 sequence: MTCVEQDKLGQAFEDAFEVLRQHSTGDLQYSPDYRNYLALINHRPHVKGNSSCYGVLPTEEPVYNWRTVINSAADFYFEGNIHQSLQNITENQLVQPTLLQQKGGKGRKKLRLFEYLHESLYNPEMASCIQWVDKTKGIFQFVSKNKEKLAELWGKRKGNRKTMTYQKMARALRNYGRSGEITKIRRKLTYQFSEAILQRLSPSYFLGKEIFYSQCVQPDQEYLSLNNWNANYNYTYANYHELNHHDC
In short: as §1

[10] = target: ETV1 (Homo sapiens, UniProt P50549 1-477)
Chain of ETV1 (P50549 whole entry): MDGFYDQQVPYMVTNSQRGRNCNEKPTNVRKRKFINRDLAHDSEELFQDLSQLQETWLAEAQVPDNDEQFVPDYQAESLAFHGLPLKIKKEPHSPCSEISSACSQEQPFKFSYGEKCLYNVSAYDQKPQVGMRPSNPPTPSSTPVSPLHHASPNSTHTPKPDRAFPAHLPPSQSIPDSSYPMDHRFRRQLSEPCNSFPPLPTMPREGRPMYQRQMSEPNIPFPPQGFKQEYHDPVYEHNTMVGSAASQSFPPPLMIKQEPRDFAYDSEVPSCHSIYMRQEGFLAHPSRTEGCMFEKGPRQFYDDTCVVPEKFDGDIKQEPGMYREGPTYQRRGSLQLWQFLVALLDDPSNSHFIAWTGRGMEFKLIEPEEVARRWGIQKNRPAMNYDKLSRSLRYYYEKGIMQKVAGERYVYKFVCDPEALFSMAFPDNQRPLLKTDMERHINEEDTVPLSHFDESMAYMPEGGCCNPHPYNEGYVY
In short: as §1

[11] = target: T8, ETV3L (Homo sapiens, UniProt Q6ZN32 1-361)
T8 sequence: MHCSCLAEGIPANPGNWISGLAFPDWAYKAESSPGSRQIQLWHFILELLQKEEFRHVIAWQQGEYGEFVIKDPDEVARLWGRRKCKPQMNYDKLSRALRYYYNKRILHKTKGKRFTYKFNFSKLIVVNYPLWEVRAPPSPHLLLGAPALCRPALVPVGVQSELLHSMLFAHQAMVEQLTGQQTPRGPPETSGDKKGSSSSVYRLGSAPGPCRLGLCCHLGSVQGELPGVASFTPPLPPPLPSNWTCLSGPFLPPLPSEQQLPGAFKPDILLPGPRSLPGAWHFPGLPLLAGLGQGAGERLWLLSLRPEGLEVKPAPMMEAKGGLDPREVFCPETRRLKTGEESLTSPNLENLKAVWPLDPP
In short: as §1

[12] = target: T9, SPDEF (Homo sapiens, UniProt O95238 1-335)
T9 sequence: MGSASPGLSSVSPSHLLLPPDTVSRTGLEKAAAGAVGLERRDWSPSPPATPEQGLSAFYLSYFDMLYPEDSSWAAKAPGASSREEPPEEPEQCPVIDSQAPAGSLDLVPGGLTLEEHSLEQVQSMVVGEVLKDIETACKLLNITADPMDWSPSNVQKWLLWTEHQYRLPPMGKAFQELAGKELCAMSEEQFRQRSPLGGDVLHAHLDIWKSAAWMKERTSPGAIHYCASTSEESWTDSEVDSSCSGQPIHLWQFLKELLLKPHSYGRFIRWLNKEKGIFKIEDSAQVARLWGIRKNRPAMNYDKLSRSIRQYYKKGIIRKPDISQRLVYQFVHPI
In short: as §1

[13] = target: T10, ETV3 (Homo sapiens, UniProt P41162-2 1-143)
T10 sequence: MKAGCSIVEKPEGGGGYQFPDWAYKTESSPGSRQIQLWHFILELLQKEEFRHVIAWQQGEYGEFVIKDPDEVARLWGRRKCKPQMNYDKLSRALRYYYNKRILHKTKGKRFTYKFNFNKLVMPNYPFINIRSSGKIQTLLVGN
In short: as §1

[14] = target: ETV6 (Homo sapiens, UniProt P41212 1-452)
Chain of ETV6 (P41212 whole entry): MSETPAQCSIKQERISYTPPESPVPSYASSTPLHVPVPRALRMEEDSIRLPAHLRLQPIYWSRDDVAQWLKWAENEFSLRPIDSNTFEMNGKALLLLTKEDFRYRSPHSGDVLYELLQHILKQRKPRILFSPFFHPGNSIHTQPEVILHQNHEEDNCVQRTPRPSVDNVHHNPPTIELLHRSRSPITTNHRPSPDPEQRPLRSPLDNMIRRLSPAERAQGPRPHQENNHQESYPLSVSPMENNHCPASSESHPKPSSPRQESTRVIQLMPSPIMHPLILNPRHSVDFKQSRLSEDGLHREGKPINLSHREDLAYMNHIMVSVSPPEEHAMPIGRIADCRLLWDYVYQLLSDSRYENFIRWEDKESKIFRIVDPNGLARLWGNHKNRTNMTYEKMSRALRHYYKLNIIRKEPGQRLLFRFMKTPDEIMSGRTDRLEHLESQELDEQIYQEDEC
In short: as §1

[15] = target: T11, ELK1 (Homo sapiens, UniProt P19419 1-428)
T11 sequence: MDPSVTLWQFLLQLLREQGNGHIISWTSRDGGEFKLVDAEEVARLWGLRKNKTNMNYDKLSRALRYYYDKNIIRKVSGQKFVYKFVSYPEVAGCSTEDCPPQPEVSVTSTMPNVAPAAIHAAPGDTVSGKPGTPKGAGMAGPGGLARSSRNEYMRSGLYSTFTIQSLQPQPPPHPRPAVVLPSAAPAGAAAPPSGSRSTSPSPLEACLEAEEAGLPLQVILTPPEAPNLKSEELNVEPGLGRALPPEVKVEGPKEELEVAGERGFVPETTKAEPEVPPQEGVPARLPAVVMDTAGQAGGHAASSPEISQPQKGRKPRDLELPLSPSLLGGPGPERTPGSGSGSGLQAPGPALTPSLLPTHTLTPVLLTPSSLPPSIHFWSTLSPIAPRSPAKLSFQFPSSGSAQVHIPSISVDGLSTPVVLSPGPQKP
In short: as §1

[16] = target: ELF1 (Homo sapiens, UniProt P32519 1-619)
Chain of ELF1 (P32519 whole entry): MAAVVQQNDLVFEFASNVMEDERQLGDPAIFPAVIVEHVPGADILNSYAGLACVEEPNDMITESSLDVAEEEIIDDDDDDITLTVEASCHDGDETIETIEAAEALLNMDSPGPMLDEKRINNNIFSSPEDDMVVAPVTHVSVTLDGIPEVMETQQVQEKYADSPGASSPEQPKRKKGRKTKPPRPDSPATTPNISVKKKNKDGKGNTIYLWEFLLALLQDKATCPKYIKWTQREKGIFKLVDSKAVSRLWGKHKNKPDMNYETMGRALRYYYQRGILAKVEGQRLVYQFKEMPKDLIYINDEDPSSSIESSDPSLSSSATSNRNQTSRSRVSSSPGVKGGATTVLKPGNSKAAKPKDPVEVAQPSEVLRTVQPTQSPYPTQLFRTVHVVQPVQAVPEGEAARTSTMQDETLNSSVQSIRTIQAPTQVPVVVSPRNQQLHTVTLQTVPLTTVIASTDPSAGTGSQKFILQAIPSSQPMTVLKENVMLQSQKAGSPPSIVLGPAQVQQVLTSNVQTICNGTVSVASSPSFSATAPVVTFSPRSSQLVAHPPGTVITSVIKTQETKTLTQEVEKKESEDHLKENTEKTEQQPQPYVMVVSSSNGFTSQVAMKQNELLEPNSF
In short: as §1

[17] = target: SPI1 (Homo sapiens, UniProt P17947 1-270)
In short: as §1

[18] = target: T12, ERF (Homo sapiens, UniProt P50548 1-548)
T12 sequence: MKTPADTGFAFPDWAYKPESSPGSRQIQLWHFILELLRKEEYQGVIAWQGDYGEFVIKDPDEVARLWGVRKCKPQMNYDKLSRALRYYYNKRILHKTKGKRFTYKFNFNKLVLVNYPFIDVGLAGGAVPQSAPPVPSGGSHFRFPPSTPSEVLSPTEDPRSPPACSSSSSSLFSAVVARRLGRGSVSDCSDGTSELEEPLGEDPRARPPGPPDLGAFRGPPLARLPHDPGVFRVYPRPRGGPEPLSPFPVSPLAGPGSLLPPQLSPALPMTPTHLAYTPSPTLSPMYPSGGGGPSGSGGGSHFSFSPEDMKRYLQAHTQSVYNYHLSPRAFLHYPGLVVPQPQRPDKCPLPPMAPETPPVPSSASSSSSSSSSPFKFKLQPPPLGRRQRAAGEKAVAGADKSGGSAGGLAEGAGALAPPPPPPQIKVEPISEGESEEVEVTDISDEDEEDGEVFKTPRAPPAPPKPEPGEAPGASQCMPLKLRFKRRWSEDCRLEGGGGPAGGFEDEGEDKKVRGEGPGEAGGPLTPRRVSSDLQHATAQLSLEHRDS
In short: as §1

[19] = target: T13, ETS2 (Homo sapiens, UniProt P15036 1-469)
T13 sequence: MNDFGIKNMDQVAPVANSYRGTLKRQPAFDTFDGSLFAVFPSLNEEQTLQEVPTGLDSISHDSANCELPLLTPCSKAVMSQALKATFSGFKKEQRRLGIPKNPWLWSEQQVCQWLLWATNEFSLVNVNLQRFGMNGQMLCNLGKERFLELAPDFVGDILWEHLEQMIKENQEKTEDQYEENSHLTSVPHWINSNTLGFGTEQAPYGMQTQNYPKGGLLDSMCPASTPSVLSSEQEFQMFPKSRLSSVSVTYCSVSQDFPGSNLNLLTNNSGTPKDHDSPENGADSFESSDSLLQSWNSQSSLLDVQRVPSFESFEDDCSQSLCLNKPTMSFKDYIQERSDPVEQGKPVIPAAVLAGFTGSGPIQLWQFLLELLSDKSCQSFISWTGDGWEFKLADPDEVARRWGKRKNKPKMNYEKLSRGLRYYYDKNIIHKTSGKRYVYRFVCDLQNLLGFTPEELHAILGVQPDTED
In short: as §1

Sequence | binding signal [1] | binding signal [2] | binding signal [3] | binding signal [4] | binding signal [5] | binding signal [6] | binding signal [7] | binding signal [8] | binding signal [9] | binding signal [10] | binding signal [11] | binding signal [12] | binding signal [13] | binding signal [14] | binding signal [15] | binding signal [16] | binding signal [17] | binding signal [18] | binding signal [19]
GTCCGC | 1.1 fold enrichment (6-mer frequency, TF over GST control) | 1 fold enrichment (6-mer frequency, TF over GST control) | 1.04 fold enrichment (6-mer frequency, TF over GST control) | 1.05 fold enrichment (6-mer frequency, TF over GST control) | 1.03 fold enrichment (6-mer frequency, TF over GST control) | 1.1 fold enrichment (6-mer frequency, TF over GST control) | 1.04 fold enrichment (6-mer frequency, TF over GST control) | 1.07 fold enrichment (6-mer frequency, TF over GST control) | 1.21 fold enrichment (6-mer frequency, TF over GST control) | 1.08 fold enrichment (6-mer frequency, TF over GST control) | 1.02 fold enrichment (6-mer frequency, TF over GST control) | 1.07 fold enrichment (6-mer frequency, TF over GST control) | 1.03 fold enrichment (6-mer frequency, TF over GST control) | 1.03 fold enrichment (6-mer frequency, TF over GST control) |  |  |  |  | 
GTTGCG | 1 fold enrichment (6-mer frequency, TF over GST control) |  | 1.09 fold enrichment (6-mer frequency, TF over GST control) |  | 1.15 fold enrichment (6-mer frequency, TF over GST control) | 1.01 fold enrichment (6-mer frequency, TF over GST control) |  | 1.07 fold enrichment (6-mer frequency, TF over GST control) | 1.23 fold enrichment (6-mer frequency, TF over GST control) |  | 1.06 fold enrichment (6-mer frequency, TF over GST control) |  | 1.07 fold enrichment (6-mer frequency, TF over GST control) |  | 1.04 fold enrichment (6-mer frequency, TF over GST control) | 1.02 fold enrichment (6-mer frequency, TF over GST control) | 1.02 fold enrichment (6-mer frequency, TF over GST control) | 1.14 fold enrichment (6-mer frequency, TF over GST control) | 1.07 fold enrichment (6-mer frequency, TF over GST control)
